Reference: PubChem BioAssay AID594 (National Center for Advancing Translational Sciences (NCATS), 2007)
Screen size: about 59,000 compounds; about 30 (0.05%) were called active. Cut-off read from the data, not from the text of the source: active = max dye-equivalent concentration above about 11 nM; inconclusive = between about 1.1 nM and that limit; inactive = weaker than that. This excerpt belongs to a sample that is enriched for actives.

Assay: qHTS Assay for Spectroscopic Profiling in Rhodamine Spectral Region
Settings: Rhodamine-region fluorescence, 547/598 nm, Tris buffer
From the text: NIH Molecular Libraries Screening Centers Network [MLSCN] NIH Chemical Genomics Center [NCGC] […] Occasionally, the artifactual effect may originate from the compound#s own spectral or other biophysical properties which generally tend to track its assay concentration. Pre-screening/profiling the library with respect to the compounds# spectral properties should help one exclude false positives early on. While the most informative fluorescent profiling data set is obtained by performing a full excitation and emission scan of each well by using a monochromator-based plate reader, such an approach is practical only on a very limited scale as scanning each well requires long time. An alternative approach, applied here, is to perform plate reader scans using selected excitation and emission wavelength pairs to generate a multidimensional relational database that correlates compound concentration and the respective relative fluorescence intensity at a given wavelength set. A standard curve of rhodamine present on each plate as six-point concentration series, was used to compute a normalized fluorescence response, termed dye-equivalent concentration, for each compound at each concentration.
NCGC Assay Protocol Summary: Buffer: 100 mM Tris buffer, pH 8.0 Dye standard plate: The wells in columns 1 through 4 of a Kalypsys polypropylene 1536-well compound plate were filled with standard solutions of fluorophore corresponding to the spectral region of interest. Solutions of rhodamine were placed in the following wells: E1, F1: 3 mM, E2, F2: 300 uM, E3, F3: 30 uM, E4, F4: zero (DMSO), G1, H1: 3 uM, G2, H2: […], G3, H3: 300 nM, G4, H4: zero (DMSO). Assay Steps: Six uL of buffer were dispensed to 1536-well Greiner black plates. Compounds and dye standards (23 nL) were transferred via Kalypsys PinTool. The plates were incubated for 15 min at room temperature, and then read on ViewLux (Perkin-Elmer) High-throughput CCD imager using 547 nm and 598 nm excitation and emission filter set. Keywords: NIH Roadmap, MLSCN, MLI, MLSMR, qHTS, NCGC, Rhodamine , Fluorescent Profiling.

Max dye-equivalent concentration, inactive:
COCCn1c(=O)c(CCc2ccccc2)nc2cnc(N3CCNCC3)nc21
CN(C)c1ncc2nc(-c3ccc(F)cc3)c(=O)n(Cc3ccc(F)cc3)c2n1
O=C(Nc1ccc2c(c1)OCCO2)C1CCCN(c2ncccn2)C1 (configuration not stated)
Brc1ccc(Nc2c3c(nc4ncnn24)CCC3)cc1
CCOC(=O)C1=C(CNC2CCCCC2)NC(=O)NC1c1cc(C)ccc1C (configuration not stated)
CC(C)C[C@H](NC(=O)Nc1cccc(C(F)(F)F)c1)C(=O)O
COc1ccc(CNC(=O)c2c(C)cc(=O)oc2C)cc1OC
CCN1CCN(C(=O)c2ccccc2N(C)S(=O)(=O)c2ccc(C)cc2)CC1
CCOc1ccc(NCCC(=O)c2ccc3c(c2)OCO3)cc1
Cc1ccsc1C(C(=O)NC1CCCCC1)N(C(=O)Cc1cccs1)C1CC1 (configuration not stated)
COc1ccc(S(=O)(=O)N2CCCC2)c(C)c1C
O=C(CNS(=O)(=O)c1cccc(C(F)(F)F)c1)Nc1ccccc1F
CC(C)C(c1nnnn1CCc1ccccc1)N1CCN(C(=O)c2ccco2)CC1 (configuration not stated)
O=C(CSc1nnc(-c2ccc(NS(=O)(=O)c3ccccc3)cc2)o1)NCC1CCCO1 (configuration not stated)
CCOC(=O)CSc1nncc2ccc(OC)c(OC)c12
CCOC(=O)CSc1nc2c(sc(=S)n2CCc2ccccc2)c(=O)n1Cc1ccco1
Cc1oc(-c2cccc(Cl)c2)[n+]([O-])c1C
S=c1[nH]nc(SCc2ccccc2Cl)c2[nH]cnc12
CCOc1nc(-c2ccc(OC)cc2)ccc1-c1noc(-c2cc(OC)c(OC)c(OC)c2)n1
Cc1cccc(N=C2NC(=O)CS2)c1C
COC(=O)CN(c1cccc(C(C)=O)c1)S(C)(=O)=O
CC(=O)c1c(C)c[nH]c1C
